Source: PubChem BioAssay AID1159580 (chemical genetic matrix, 2015)
About 2,000 (36%) of roughly 5,500 compounds were called active. About 18% were inconclusive and are not listed. No stated cut-off is given here; in the data, active means normalized growth mostly below about 0.91 (no sharp cut-off); inconclusive means no clear call, values can overlap the other calls; inactive means mostly above about 0.92. The list shows a part of the results.

Assay: chemical genetic growth profiling, strain panel (AID 1159580);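 further: tested at 20 µM; growth read once vehicle control cultures reached saturation at 30 °C; 1 = growth at the plate median or of vehicle wells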
Details: S. cerevisiae deletion strains, growth OD

Measured: normalized growth

OCc1cc(C(O)CNCCCCCCOCCCCc2ccccc2)ccc1O (centres undefined)
inactive: locus YAL040C, strain CLN3, stronger effect = lower value 1.07 | locus YCL061C, strain MRC1 (second series), stronger effect = lower value 1.01 | locus YDR150W, strain NUM1, stronger effect = lower value 1.01 | locus YDR363W, strain ESC2, stronger effect = lower value 0.995 | locus YER002W, strain NOP16, stronger effect = lower value 1.02 | locus YMR263W, strain SAP30, stronger effect = lower value 1.01 | locus YMR307W, strain GAS1, stronger effect = lower value 0.992 | locus YNL175C, strain NOP13, stronger effect = lower value 1.01 | locus YNL197C, strain WHI3, stronger effect = lower value 1.01 | locus YNL224C, strain SQS1, stronger effect = lower value 1.01 | locus YOR083W, strain WHI5 (second series), stronger effect = lower value 1.01 | locus YPL055C, strain LGE1, stronger effect = lower value 0.983 | locus YPL241C, strain CIN2, stronger effect = lower value 0.997

N/C(Cn1ccc(C(F)(F)F)n1)=N/OS(=O)(=O)c1cccc(Cl)c1Cl
inactive: locus YAR019C, strain CDC15, stronger effect = lower value 0.979 | locus YBL105C, strain PKC1, stronger effect = lower value 0.989 | locus YBR135W, strain CKS1, stronger effect = lower value 0.977 | locus YBR136W, strain MEC1, stronger effect = lower value 0.985 | locus YBR160W, strain CDC28, stronger effect = lower value 0.972 | locus YDL017W, strain CDC7, stronger effect = lower value 0.994 | locus YDL028C, strain MPS1, stronger effect = lower value 0.985 | locus YDL101C, strain DUN1, stronger effect = lower value 0.989 | locus YDL108W, strain KIN28, stronger effect = lower value 0.98 | locus YDL132W, strain cdc53, stronger effect = lower value 0.983 | locus YDL214C, strain PRR2, stronger effect = lower value 1.01 | locus YDR052C, strain DBF4, stronger effect = lower value 0.986 | locus YDR054C, strain cdc34, stronger effect = lower value 0.975 | locus YDR226W, strain ADK1, stronger effect = lower value 0.987 | locus YDR477W, strain SNF1, stronger effect = lower value 0.993 | locus YER123W, strain YCK3, stronger effect = lower value 0.989 | locus YER133W, strain GLC7, stronger effect = lower value 0.995 | locus YFL009W, strain cdc4, stronger effect = lower value 0.988 | locus YFL029C, strain CAK1, stronger effect = lower value 0.979 | locus YFR003C, strain YPI1, stronger effect = lower value 0.985 | locus YFR019W, strain FAB1, stronger effect = lower value 1 | locus YFR028C, strain CDC14, stronger effect = lower value 0.98 | locus YGR040W, strain KSS1, stronger effect = lower value 0.983 | locus YGR052W, strain FMP48, stronger effect = lower value 1.09 | locus YGR092W, strain DBF2, stronger effect = lower value 0.974 | locus YHR030C, strain SLT2, stronger effect = lower value 1.07 | locus YHR079C, strain IRE1, stronger effect = lower value 1.05 | locus YHR082C, strain KSP1, stronger effect = lower value 1.11 | locus YHR205W, strain SCH9, stronger effect = lower value 1.02 | locus YIL147C, strain SLN1, stronger effect = lower value 0.987 | locus YJL095W, strain BCK1, stronger effect = lower value 1.08 | locus YJL128C, strain PBS2, stronger effect = lower value 0.988 | locus YJL157C, strain FAR1, stronger effect = lower value 1 | locus YJR016C, strain ILV3, stronger effect = lower value 0.989 | locus YJR066W, strain TOR1 (second series), stronger effect = lower value 0.982 | locus YJR066W, strain TOR1, stronger effect = lower value 1.12 | locus YKL048C, strain ELM1, stronger effect = lower value 0.984 | locus YKL067W, strain YNK1, stronger effect = lower value 0.994 | locus YKL101W, strain HSL1, stronger effect = lower value 1.01 | locus YKL193C, strain SDS22, stronger effect = lower value 0.983 | locus YKL203C, strain TOR2, stronger effect = lower value 1.06 | locus YLR113W, strain HOG1, stronger effect = lower value 1.04 | locus YLR133W, strain CKI1, stronger effect = lower value 1.01 | locus YLR403W, strain SFP1, stronger effect = lower value 0.992 | locus YML070W, strain DAK1, stronger effect = lower value 1 | locus YMR001C, strain CDC5, stronger effect = lower value 0.983 | locus YMR205C, strain PFK2 (second series), stronger effect = lower value 1 | locus YMR277W, strain FCP1, stronger effect = lower value 0.991 | locus YNL006W, strain LST8, stronger effect = lower value 0.99 | locus YNL020C, strain ARK1, stronger effect = lower value 1.01 | locus YNL161W, strain CBK1, stronger effect = lower value 0.981 | locus YNL183C, strain NPR1, stronger effect = lower value 1.06 | locus YNL207W, strain RIO2, stronger effect = lower value 0.977 | locus YNL222W, strain SSU72, stronger effect = lower value 0.977 | locus YNL307C, strain MCK1 (second series), stronger effect = lower value 0.997 | locus YOL078W, strain AVO1, stronger effect = lower value 0.986 | locus YOL136C, strain PFK27, stronger effect = lower value 1.02 | locus YOR061W, strain CKA2, stronger effect = lower value 1.01 | locus YOR119C, strain RIO1, stronger effect = lower value 1.04 | locus YOR231W, strain MKK1, stronger effect = lower value 1.01 | locus YOR329C, strain SCD5, stronger effect = lower value 0.992 | locus YPL031C, strain PHO85, stronger effect = lower value 0.998 | locus YPL153C, strain RAD53, stronger effect = lower value 0.987 | locus YPL204W, strain HRR25, stronger effect = lower value 0.989 | locus YPL209C, strain IPL1, stronger effect = lower value 0.978 | locus YPL256C, strain CLN2, stronger effect = lower value 1.03 | locus YPR025C, strain CCL1, stronger effect = lower value 0.978 | locus YPR106W, strain ISR1, stronger effect = lower value 0.992 | locus YPR111W, strain DBF20, stronger effect = lower value 0.976 | strain NNK1, stronger effect = lower value 0.998 | strain TSCII, stronger effect = lower value 0.986
